Reference: PubChem BioAssay (Tox21)
Results filed as inconclusive are left out. Activity calls are given as the source filed them. Unless noted, calls follow the shape of the dose curve; as a rule, active = well fitted curve in the direction sought with a large enough effect in the repeat runs; inconclusive = weak or mixed curves; inactive = no such curve, though single readings can be large; an effect the other way counts as inactive or inconclusive.

How the values were obtained:
[1] = qHTS assay for small molecules that induce genotoxicity in human embryonic kidney cells expressing luciferase-tagged ATAD5 (AID 651632); also: nearly all actives have a fitted effect of over 15% in size; also: potency is read from the fitted curve at half-maximal effect
Outline: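 Increased luciferase signal from ATAD5-tagged reporter cells indicates DNA-damage-driven ATAD5 induction. HEK293T cells are treated for 16 hr at 37C before detection with Amplite.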

[2] = qHTS assay for small molecule agonists of the p53 signaling pathway - cell viability (AID 651633; calls by dose curve;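 also: p53RE-bla HCT reporter cells with a stable beta-lactamase p53 reporter; series mostly up to about 83 µM; nearly all actives have a fitted effect of over 30% in size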)
Outline: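 p53RE-bla cells were treated with compound for 16 hours at 37 C. Cytotoxicity was then measured as CellTiter-Glo luminescence after 30 min at room temperature.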

[3] = qHTS assay for small molecules that induce genotoxicity in human embryonic kidney cells expressing luciferase-tagged ATAD5 - cell viability (AID 651634; calls by dose curve; also: nearly all actives have a fitted effect of over 25% in size)
Outline: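 Cytotoxicity counterscreen in HEK293T cells bearing an ATAD5-luciferase reporter: live-cell protease activity measured by CellTiter-Fluor fluorescence after 15.5 hr compound exposure.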

[4] = qHTS assay for small molecule disruptors of the mitochondrial membrane potential - cell viability (AID 720634; calls by dose curve;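 also: human HepG2 liver cancer cells; series mostly up to about 83 µM; nearly all actives have a fitted effect of over 20% in size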)
Outline: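 After overnight attachment at 37 C, HepG2 cells received compound or DMSO vehicle for 1 hr. Viability is then taken from ATP-driven luminescence following a 30 min room-temperature CellTiter-Glo step.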

[5] = qHTS assay to test for compound auto fluorescence at 590 nm (red) in HepG2 cells (AID 720674)
Outline: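 Fluorescence at 590 nm emission following 540 nm excitation was recorded from HepG2 wells one hour after compound transfer, with DMSO-only wells as vehicle and Rose Bengal sodium equivalency as the scale.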

[6] = qHTS assay to test for compound auto fluorescence at 535 nm (green) in HepG2 cells (AID 720675)
[7] = qHTS assay to test for compound auto fluorescence at 460 nm (blue) in HEK293 cells (AID 720678)
Outline: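 Intrinsic compound fluorescence is recorded in live HEK293 cultures after overnight incubation at 37C, 5% CO2, using excitation 405 nm and emission 460 nm. Values are referenced to triamterene.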

[8] = qHTS assay for small molecule disruptors of the mitochondrial membrane potential (AID 720635); also: potency is read from the fitted curve at half-maximal effect
Outline: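 HepG2 cells exposed to compound 1 hr at 37C, then Mito-MPS dye 30 min. Ratio read of aggregate (540/590 nm) versus monomer (490/535 nm) fluorescence.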

[9] = qHTS assay to test for compound auto fluorescence at 590 nm (red) in HEK293 cells (AID 720679)
Outline: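 Red autofluorescence, HEK293 cells: 2,000 cells/well; attach 4-5 hr 37C; add 23 nL cpd or DMSO; incubate o/n 37C 5% CO2; read Ex540/Em590; Rose Bengal sodium reference.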
% is scaled to controls: 0 for no effect and ±100 for the full control effect.

OC1OC[C@@H](O)[C@H](O)[C@H]1O (stereo partly drawn)
inactive: Potency [1] | Potency [2] | Potency [3] | Potency [4] | outcome [5] | outcome [6] | Potency [7]

CCCCCN(CCCCC)C(=O)C(CCC(=O)O)NC(=O)c1ccc(Cl)c(Cl)c1 (stereo not drawn)
inactive: Potency [1] | Potency [2] | Potency [3] | Potency [4] | Potency [8] | outcome [6] | Potency [7] | outcome [9]

CCC(=O)/C=C/c1ccc(OC)cc1
inactive: Potency [1] | Potency [2] | Potency [3] | Potency [4] | Potency [8] | outcome [5] | outcome [6] | Potency [7] | outcome [9]

Cc1ccc(N)cc1[N+](=O)[O-]
inactive: Potency [1] | Potency [2] | Potency [3] | Potency [4] | Potency [8] | Potency [7]

c1cc(CN2CCCCC2)cc(OCCCNc2nc3ccccc3s2)c1
inactive: Potency [1] | Potency [2] | Potency [3] | Potency [4] | outcome [5] | outcome [6] | Potency [7] | outcome [9]

O=[N+]([O-])c1ccc(Oc2ccc([N+](=O)[O-])cc2)cc1
active: Potency [8] 5.57 µM
inactive: Potency [1] | Potency [2] | Potency [3] | Potency [4] | outcome [5] | outcome [6] | outcome [9]

CC1CCN(CCCC(=O)c2ccc(F)cc2)CC1
inactive: Potency [1] | Potency [2] | Potency [3] | Potency [4] | Potency [8] | outcome [5] | outcome [9]

CC(=O)NC(Cc1ccccc1)C(=O)O (stereo not drawn)
inactive: Potency [1] | Potency [2] | Potency [3] | Potency [4] | Potency [8] | outcome [5] | outcome [9]

CCCCOCC(C)OCC(C)O (stereo not drawn)
inactive: Potency [1] | Potency [2] | Potency [3] | Potency [4] | Potency [8] | outcome [6] | Potency [7] | outcome [9]

O=Cc1ccccc1[N+](=O)[O-]
inactive: Potency [1] | Potency [2] | Potency [3] | Potency [4] | outcome [5] | outcome [6] | Potency [7]

COc1cc(C)cc(O)c1
inactive: Potency [1] | Potency [2] | Potency [3] | Potency [4] | Potency [8] | outcome [5] | Potency [7] | outcome [9]

CC1=CC(=O)CCC1
inactive: Potency [1] | Potency [2] | Potency [3] | Potency [4] | Potency [8] | outcome [6] | Potency [7] | outcome [9]

CSc1ccc(C=O)cc1
inactive: Potency [1] | Potency [2] | Potency [3] | Potency [4] | Potency [8] | outcome [6] | Potency [7] | outcome [9]

Cn1ccc2cc3c(cc21)CCN3C(=O)Nc1cccnc1
inactive: Potency [2] | Potency [3] | Potency [4] | outcome [5] | outcome [6] | Potency [7]
active: Potency [1] 11.9 µM

CCN(CC)C(=O)c1ccc(O)c(OC)c1
inactive: Potency [1] | Potency [2] | Potency [3] | Potency [4] | Potency [8] | outcome [5] | outcome [6] | outcome [9]

NC(=O)c1ncn([C@@H]2O[C@H](CO)[C@@H](O)[C@H]2O)c1N
inactive: Potency [1] | Potency [2] | Potency [3] | Potency [4] | Potency [8] | outcome [5] | outcome [6] | Potency [7] | outcome [9]

CCC(C(=O)NC(N)=O)c1ccccc1 (stereo not drawn)
inactive: Potency [1] | Potency [2] | Potency [3] | Potency [4] | Potency [8] | outcome [5] | outcome [6] | Potency [7] | outcome [9]

CCCOc1ccccc1-c1nc2n[nH]nc2c(=O)[nH]1
inactive: Potency [1] | Potency [2] | Potency [3] | Potency [4] | outcome [5] | outcome [6] | Potency [7]

C1C2OC2C2C1C1CC2C2OC12 (stereo not drawn)
inactive: Potency [1] | Potency [2] | Potency [3] | Potency [4] | Potency [8] | outcome [5] | outcome [6] | outcome [9]

NC(N)=NS(=O)(=O)c1ccc(N)cc1
inactive: Potency [1] | Potency [2] | Potency [3] | Potency [4] | Potency [8] | fluorescence, relative to Rose Bengal [5] -0.133% [at 18.6 µM] | fluorescence, % of fluorescein control [6] 0.0157% [at 18.6 µM] | fluorescence, % of triamterene [7] 0.195% [at 18.6 µM] | fluorescence, % of fluorescent control [9] 0.29% [at 18.6 µM]

COc1ccc(NC(C)=O)cc1
inactive: Potency [1] | Potency [2] | Potency [3] | Potency [4] | Potency [8] | outcome [5] | outcome [6] | Potency [7] | outcome [9]

CC1=CC(C)C(C=O)C(C)C1 (stereo not drawn)
inactive: Potency [1] | Potency [2] | Potency [3] | Potency [4] | Potency [8] | outcome [5] | outcome [6] | outcome [9]

OCC(CO)(CO)COCC(CO)(CO)CO
inactive: Potency [1] | Potency [2] | Potency [3] | Potency [4] | outcome [6] | Potency [7]

CCCCCCOC(=O)CC(CC(=O)OCCCCCC)(OC(=O)CCC)C(=O)OCCCCCC
inactive: Potency [1] | Potency [2] | Potency [3] | Potency [4] | outcome [5] | outcome [6] | Potency [7] | outcome [9]

CCN1CCCC(OC(=O)C(c2ccccc2)c2ccccc2)C1 (stereo not drawn)
inactive: Potency [1] | Potency [2] | Potency [3] | Potency [4] | fluorescence, relative to Rose Bengal [5] 0.0398% [at 18.6 µM] | fluorescence, % of fluorescein control [6] 0.107% [at 18.6 µM] | fluorescence, % of triamterene [7] 0.0169% [at 18.6 µM] | fluorescence, % of fluorescent control [9] -0.0352% [at 18.6 µM]

Cc1ccccc1Br
inactive: Potency [1] | Potency [2] | Potency [3] | Potency [4] | outcome [5] | Potency [7] | outcome [9]

C#CC(O)C(CC)CCCC (stereo not drawn)
inactive: Potency [1] | Potency [2] | Potency [3] | Potency [4] | outcome [5] | outcome [6] | Potency [7] | outcome [9]

CC(C)CCCC(C)CCCC(C)CCCCC(C)CCCC(C)CCCC(C)C (stereo not drawn)
inactive: Potency [1] | Potency [2] | Potency [3] | Potency [4] | outcome [5] | outcome [6] | outcome [9]

CN1[C@@H]2CC[C@H]1CC(NC(=O)n1c(=O)[nH]c3ccccc31)C2 (stereo partly drawn)
inactive: Potency [1] | Potency [2] | Potency [3] | Potency [4] | outcome [6] | Potency [7] | outcome [9]

Fc1ccccc1-c1ccccc1
inactive: Potency [1] | Potency [2] | Potency [3] | Potency [4] | outcome [5] | Potency [7] | outcome [9]

CC(C)CCOC(=O)CC(C)C
inactive: Potency [1] | Potency [2] | Potency [3] | Potency [4] | outcome [5] | outcome [9]

COC(=O)CCCCCCCCC(=O)OC
inactive: Potency [1] | Potency [2] | Potency [3] | Potency [4] | outcome [5] | outcome [6] | Potency [7] | outcome [9]

c1ccc(CCCc2ccccn2)cc1
inactive: Potency [1] | Potency [2] | Potency [3] | Potency [4] | outcome [5] | outcome [6] | Potency [7] | outcome [9]

COc1cccc(OC)c1
inactive: Potency [1] | Potency [2] | Potency [3] | Potency [4] | outcome [5] | outcome [9]

CCCCCCCCCCC1CO1 (stereo not drawn)
inactive: Potency [1] | Potency [2] | Potency [3] | Potency [4] | outcome [6] | Potency [7] | outcome [9]

CCCCCCCCN(C)CCCCCCCC
inactive: Potency [1] | Potency [2] | Potency [3] | Potency [4] | outcome [5] | outcome [6] | outcome [9]

CC(=O)OC(C)(C)C
inactive: Potency [1] | Potency [2] | Potency [3] | Potency [4] | outcome [5] | outcome [6] | Potency [7] | outcome [9]

CC(C=O)Cc1ccc(C(C)C)cc1 (stereo not drawn)
inactive: Potency [1] | Potency [2] | Potency [3] | Potency [4] | outcome [6] | outcome [9]

NCCNC(=O)c1ccc(Cl)cn1
inactive: Potency [1] | Potency [2] | Potency [3] | Potency [4] | outcome [5] | outcome [6] | Potency [7] | outcome [9]

CC(C)(C)C(=O)/C=C/c1ccc(Cl)cc1
inactive: Potency [1] | Potency [2] | Potency [3] | Potency [4] | outcome [5] | outcome [6] | Potency [7] | outcome [9]

OC/C=C/c1ccccc1
inactive: Potency [1] | Potency [2] | Potency [3] | Potency [4] | outcome [5] | outcome [6] | outcome [9]

Nc1ccn(C2CO[C@H](CO)O2)c(=O)n1 (stereo partly drawn)
inactive: Potency [1] | Potency [2] | Potency [3] | Potency [4] | outcome [5] | outcome [6] | Potency [7] | outcome [9]

CCn1cc(C(=O)O)c(=O)c2cc(F)c(N3CCN(C)CC3)cc21
inactive: Potency [1] | Potency [2] | Potency [3] | Potency [4] | outcome [6] | Potency [7] | outcome [9]

CCN(CC)S(=O)(=O)c1ccc(C(=O)O)cc1
inactive: Potency [1] | Potency [2] | Potency [3] | Potency [4] | outcome [5] | outcome [6] | Potency [7] | outcome [9]
